Test results published in PubChem BioAssay (EPA / NIEHS).
Activity calls are given as the source filed them. How the source made its calls: active means hit-call score of the fitted dose curve at least 0.9, where 1 is the maximum; inconclusive means response in the unintended direction; inactive means score below 0.9.

assay: Tanguay_ZF_120hpf_ActivityScore_legacy: (Legacy) Oregon State University Tanguay Lab 120 Hour Post-fertilization zebrafish Assay Score for Activity (AID 2283742);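 on AC50: dechorionated Tropical 5D wild-type zebrafish embryos held singly per well; static exposure from 6 hpf until 120 hpf at 28 °C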
How it was run: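 Dechorionated Tropical 5D embryos, one per well from 6 hpf, statically exposed to 120 hpf at 28 °C in 0.64% DMSO. Mortality and malformations scored binary by brightfield microscopy; activity score combines 18 endpoints, fitted positively versus DMSO.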

Row | Structure (SMILES) | outcome | AC50
1 | CCCCCOC(=O)COc1cc(N2C(=O)C3=C(CCCC3)C2=O)c(F)cc1Cl | inactive | 
2 | C[C@]12C[C@H](O)[C@H]3[C@@H](CCC4=CC(=O)CC[C@@]43C)[C@@H]1CC[C@@H]2C(=O)CO | inactive | 
3 | CCNc1nc(N)nc(Cl)n1 | inactive | 
4 | N#CSCSc1nc2ccccc2s1 |  | 0.11 µM (active)
5 | COC(=O)CSc1cc(N=c2sc(=O)n3n2CCCC3)c(F)cc1Cl | inactive | 
6 | CCCCOC(=O)[C@@H](C)Oc1ccc(Oc2ccc(C(F)(F)F)cn2)cc1 | inactive | 
7 | CCCCOCCOCCOCc1cc2c(cc1CCC)OCO2 |  | 4.35 µM (active)
8 | CC(=O)[C@H]1CC[C@H]2[C@@H]3CCC4=CC(=O)CC[C@]4(C)[C@H]3CC[C@]12C | inactive | 
9 | COC(=O)c1ccccc1C(=O)O | inactive | 
10 | CCCN(CCC)c1c([N+](=O)[O-])cc(C(F)(F)F)c(N)c1[N+](=O)[O-] | inactive | 
11 | COC(=O)c1ccc(I)cc1S(=O)(=O)NC(=O)Nc1nc(C)nc(OC)n1 | inactive | 
12 | COc1c(Cl)ccc(Cl)c1C(=O)O | inactive | 
13 | CC(=O)S[C@@H]1CC2=CC(=O)CC[C@]2(C)[C@H]2CC[C@@]3(C)[C@@H](CC[C@@]34CCC(=O)O4)[C@H]12 | inactive | 
14 | CCOC(=O)NCCOc1ccc(Oc2ccccc2)cc1 | inactive | 
15 | c1ccc2[nH]c(-c3cscn3)nc2c1 | inactive | 
16 | C#C[C@]1(O)CC[C@H]2[C@@H]3CCC4=CC(=O)CC[C@@H]4[C@H]3CC[C@@]21CC | inactive | 
17 | C[C@]12CC[C@@H]3c4ccc(O)cc4C[C@@H](CCCCCCCCCS(=O)CCCC(F)(F)C(F)(F)F)[C@H]3[C@@H]1CC[C@@H]2O (stereo partly specified) | inactive | 
18 | CCOC(=O)C(C)Oc1ccc(Oc2nc3ccc(Cl)cc3o2)cc1 (stereo unspecified) | inactive | 
19 | CCCCOC(=O)C(C)Oc1ccc(Oc2ccc(C(F)(F)F)cn2)cc1 (stereo unspecified) | inactive | 
20 | CCCOC(=O)NCCCN(C)C | inactive | 
21 | CCOC(=O)c1ccc(O)cc1 | inactive | 
22 | CCOC(=O)COc1cc(-n2ncc(C(F)(F)F)c(C)c2=O)c(F)cc1Cl | inactive | 
23 | Oc1ccc(C(c2ccc(O)cc2)C(Cl)(Cl)Cl)cc1 |  | 30.8 µM (active)
24 | CN(C)C(=O)Nc1ccc(Cl)c(Cl)c1 | inactive | 
25 | CCSC(=O)N(CC(C)C)CC(C)C | inactive | 
26 | CCCCC(CC)CN1C(=O)C2C3C=CC(C3)C2C1=O (stereo unspecified) | inactive | 
